Experimental data as given in PubChem BioAssay AID686915 (National Center for Advancing Translational Sciences (NCATS), 2013).
Where “and” joins values, the source holds several entries; their conditions need not be identical. Equal entries are not always repeated. Records with an inconclusive call do not appear. A number with no mark means an inactive call. Calls of active or inactive are those of the source. Calls follow the shape of the dose curve; as a rule, active = well fitted inhibition curve with a large enough effect; inconclusive = small, poorly fitted or top-dose-only effect; inactive = no such curve, though single readings can be large or run the other way.

Assay: qHTS screen for inhibitors of ELG1-dependent DNA repair in human embryonic kidney (HEK293T) cells expressing luciferase-tagged ELG1: MMS Stimulated Assay for probe SAR
Settings: HEK293T ELG1-luciferase reporter, 16 h; series mostly up to 46.1 µM; activity change, negative = inhibition: at the top concentration
Description: Cancer cells divide rapidly compared to normal cells in the body. During cell division, cancer cells need to duplicate their genome by DNA replication. The failure of genome duplication leads to cancer cells' death. Therefore, inhibitors of DNA replication could specifically kill cancer cells. Based on this concept, many chemotherapeutic agents were developed and have been used to treat cancer patients. However, there are a limited number of agents available in the clinical setting, and some of those that do exist have low efficacy and severe side effects. Therefore, if we can find the compounds that effectively block DNA replication either by directly damaging DNA or by inhibiting other cellular mechanisms, the options for cancer treatment will be broadened. With this in mind, we developed a quantitative high-throughput ELG1-luciferase reporter gene assay. Small molecules that specifically block ELG1 function in response to DNA damage can be identified by monitoring the suppression of luciferase activity. Since ELG1 defines a pathway for repairing DNA damage, agents blocking ELG1 function can be used to sensitize cancer cells to chemotherapeutic agents whose mechanism of action involves the induction of DNA damage. NIH Molecular Libraries Probe Production Network [MLPCN] NIH Chemical Genomics Center [NCGC] MLPCN Grant: R03 MH092164 Assay Provider: Kyungjae Myung, NHGRI, NIH
ELG1-luc HEK293T cells will be seeded in 1536-well plates at a density of 2,000 cells / well. Approximately 5 hours after plating, compounds will be added to the plate by pin tool transfer and MMS will be added by FRD dispenser (final concentration of MMS = 10 µM). 16 hours following the addition of the compounds, luciferase activity will be measured using Amplight reagent.

| SMILES | activity change, negative = inhibition | Potency |
| --- | --- | --- |
| Cc1cc(-c2nc(Nc3ccc(F)c(F)c3)c3ccccc3n2)ccn1 | 14.4% | – |
| COc1cc(Nc2nc(-c3ccncc3)nc3ccccc23)ccc1NS(C)(=O)=O | -8.84% | – |
| COc1cnccc1-c1nc(Nc2ccc(F)c(F)c2)c2ccccc2n1 | – | 13.2 µM (active) |
| Fc1cc(Nc2nc(-c3ccncc3)nc3ccccc23)ccc1N1CCCCC1 | – | 18.7 µM (active) |
| Cc1cc(-c2nc(Nc3ccc(F)c(F)c3)c3ccccc3n2)cc(C)n1 | 10.5% | – |
| CN1CCN(c2cc(-c3nc(Nc4ccc(F)c(F)c4)c4ccccc4n3)ccn2)CC1 | – | 23.5 µM (active) |
| Fc1cc(Nc2nc(-c3ccncc3)nc3ccccc23)ccc1-c1ccc(F)c(F)c1F | 13% | – |
| Nc1cc(-c2nc(Nc3ccc(F)c(F)c3)c3ccccc3n2)ccn1 | -27.1% | – |
| Fc1ccccc1-c1ccc(Nc2nc(-c3ccncc3)nc3ccccc23)cc1F | – | 16.6 µM (active) |
| Fc1cc(Nc2nc(-c3ccncc3)nc3ccccc23)ccc1-c1cc(F)c(F)c(F)c1 | 2.36% | – |
| Fc1ccc(Nc2nc(-c3ccnc(C(F)(F)F)c3)nc3ccccc23)cc1F | – | 18.7 µM (active) |
| Fc1cc(Nc2nc(-c3ccncc3)nc3ccccc23)ccc1C(F)(F)F | – | 8.33 µM (active) and 13.2 µM (active) |
